This is an account of results in PubChem BioAssay (NCATS).

Test [1] deals with Glutathione peroxidase 1 (Homo sapiens) (UniProt P07203). The test is described as follows: Primary qHTS Assay for Inhibitors of Recombinant Selenoprotein Glutathione Peroxidase 1 (GPX1) (AID 1845191). Further: nearly all actives have a fitted effect of over 65% in size. The note with it: recombinant GPX1, GR-coupled NADPH fluorescence, 15 min; series mostly up to 48.8 µM. The method, boiled down:
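GR-coupled assay: compounds preincubated 30 min at room temperature with GPX1, then reaction started with CHP; final 10 nM GPX1, 1 mM GSH, 0.5 mM CHP, 0.5 mM NADPH, 100 nM GR, 0.01% BSA, pH 7.5 Tris buffer. NADPH fluorescence (340/450 nm) read at 0 and 15 min.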
Background: Quantitative high-throughput screening tests each substance at several concentrations.

In test [2] the target is Luciferin 4-monooxygenase (Photinus pyralis) (UniProt P08659). The test is described as follows: Primary firefly luciferase (FLuc) qHTS assay for identification of artifact compounds. (AID 1845220). Further: nearly all actives have a fitted effect of over 60% in size. Further: potency means the concentration at half of the fitted maximal effect. The note with it: purified firefly luciferase, luminescence, 5 min; series mostly up to 54.1 µM. A digest of the protocol:
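D-luciferin and ATP (10 uM each, final) in Tris acetate buffer pH 7.6 were incubated with compounds for 15 min at room temperature. The reaction was started with 10 nM Photinus pyralis luciferase and luminescence read after 5 min. Percent inhibition was fitted to a 4-parameter Hill equation.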

Test [3] can be described thus: Primary fluorescence-based thiol-reactive (MSTI) qHTS assay for identification of artifact compounds. (AID 1845221). Further: nearly all actives have a fitted effect of over 65% in size. Further: potency means the concentration at half of the fitted maximal effect. The note with it: MSTI thiol-reactivity probe, 1 h; series mostly up to 53.8 µM. A digest of the protocol:
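Probe: MSTI 4 uM, PBS pH 7.4, 2% DMSO. Incubation 1 h, RT, light-protected. Readout fluorescence 525/598 nm.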

The subject of test [4] is Nanoluciferase (engineered Oplophorus gracilirostris luciferase). Nature of the test: Primary Nanoluciferase (NLuc) qHTS assay for identification of artifact compounds. (AID 1845222). Conditions: NLuc-conditioned medium, Nano-Glo luminescence, 5 min; series mostly up to 54.1 µM. A digest of the protocol:
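Diluted conditioned medium from NLuc-expressing S16 cells treated with compounds for 15 min at room temperature, then Nano-Glo substrate added; luminescence read after 5 min. Percent inhibition versus no-enzyme and DMSO controls fitted to 4-parameter Hill equation.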

For test [5], the target named is Phospholipid hydroperoxide glutathione peroxidase GPX4 (Homo sapiens) (UniProt P36969). Nature of the test: Primary qHTS Assay for Inhibitors of Recombinant Selenoprotein Glutathione Peroxidase 4 (GPX4) (AID 1845192). Further: nearly all actives have a fitted effect of over 65% in size. Further: potency means the concentration at half of the fitted maximal effect. The note with it: recombinant GPX4, GR-coupled NADPH fluorescence, 15 min; series mostly up to 50 µM. A digest of the protocol: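 GR-coupled assay: recombinant GPX4 preincubated 30 min with compound at room temperature; final 200 nM GPX4, 1 mM GSH, 0.5 mM cumene hydroperoxide, 0.5 mM NADPH, 100 nM GR, 0.01% BSA, pH 7.5 Tris. NADPH fluorescence (340/450 nm) read at 0 and 15 min.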
Phospholipid hydroperoxide glutathione peroxidase GPX4 (Homo sapiens), sequence (P36969 whole entry, looked up): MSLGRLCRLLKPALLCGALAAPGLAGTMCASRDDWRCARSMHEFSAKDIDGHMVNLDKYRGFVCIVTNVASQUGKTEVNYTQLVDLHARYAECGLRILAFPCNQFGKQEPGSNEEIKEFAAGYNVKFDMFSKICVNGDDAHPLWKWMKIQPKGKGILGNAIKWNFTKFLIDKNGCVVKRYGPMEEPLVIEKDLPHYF

Test [6] is described as follows: Primary redox qHTS assay for identification of artifact compounds. (AID 1845223). The note with it: Amplex Red/HRP redox cycling with DTT, fluorescence; series mostly up to 53.8 µM. The method, boiled down: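 Amplex Red (25 uM) and HRP (250 mU/mL) in HBSS, with compounds for 15 min, then 250 uM DTT for 30 min, room temperature, dark. Fluorescence 525/598 nm read; normalized to DMSO and 10 uM DA3003; Hill fit.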

Records with an inconclusive call do not appear. Calls of active or inactive are those of the source. The call rests on the fitted dose curve; in most records, active means well fitted curve in the direction sought with a large enough effect; inconclusive means small, poorly fitted or top-dose-only effect, or another doubt; inactive means no such curve, though single readings can be large; an effect the other way counts as inactive or inconclusive.

Glutathione peroxidase 1 (Homo sapiens), sequence (P07203 whole entry, looked up): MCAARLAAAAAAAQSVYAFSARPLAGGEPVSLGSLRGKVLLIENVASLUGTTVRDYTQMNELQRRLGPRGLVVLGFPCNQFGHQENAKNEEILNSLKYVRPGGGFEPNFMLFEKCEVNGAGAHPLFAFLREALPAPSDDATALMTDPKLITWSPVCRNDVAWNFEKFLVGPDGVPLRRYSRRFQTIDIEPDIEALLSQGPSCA

Turning to `CC(=O)OC[C@@]12C(=O)C[C@@H](C)[C@]3(C[C@@H](c4ccoc4)O[C@H]3OC(C)=O)[C@H]1CCC[C@]21CO1`, the Potency result in test [1], in test [2], in test [3] and in test [4] was “inactive” throughout.
Turning to `COc1ccc2c(OC)c3ccoc3nc2c1OC`, the Potency result in test [5], in test [2], in test [3], in test [4] and in test [6] was “inactive” each time.
Take `C=C(C(=O)O)C1CCC2(C)CCC(O)C(C)(O)C2C1` (stereo not given): the Potency result in test [5], in test [2], in test [4] and in test [6] was “inactive” throughout.
Take `CC1=C(/C=C/C(C)=C\C=C\C(C)=C/C(=O)O)C(C)(C)CCC1`: the Potency result in test [5], in test [2], in test [3] and in test [4] was “inactive” each time.
As for `CC(=O)OC12COC1CC(O)C1(C)C(=O)C(O)C3=C(C)C(OC(=O)C(O)C(NC(=O)OC(C)(C)C)c4ccccc4)CC(O)(C(OC(=O)c4ccccc4)C21)C3(C)C` (stereo not given), the Potency entry in test [5], in test [2], in test [3], in test [4] and in test [6] was “inactive” in each case.
`Cn1nnc(-c2ccc(-c3ccc(N4C[C@H](COP(=O)(O)O)OC4=O)cc3F)cn2)n1`: the Potency in test [5] is 22.7 µM (active). Also, the Potency result in test [2], in test [3], in test [4] and in test [6] was “inactive” each time.
In the case of `CC(C)C(N)C(=O)OCCOCn1cnc2c(=O)[nH]c(N)nc21` (stereo not given), the Potency result in test [5], in test [2], in test [3], in test [4] and in test [6] was “inactive” throughout.
`CNC(C)C(=O)NC(C(=O)N1CCCC1c1nc(C(=O)c2ccc(F)cc2)cs1)C1CCCCC1` (stereo not given): the Potency result in test [5], in test [2], in test [3], in test [4] and in test [6] was “inactive” in each case.
As for `O=C(Nc1ccc(Cl)cc1F)c1ccccc1O`, the Potency entry in test [5], in test [3], in test [4] and in test [6] was “inactive” in each case. The Potency in test [2] was 1.2 µM (active).
For the molecule `CC(=O)N1CCN(Cc2ccc([C@H](C)Nc3nccc(N4C(=O)OC[C@@H]4C(C)C)n3)cc2)CC1`, the Potency result in test [5], in test [2], in test [3] and in test [4] was “inactive” throughout.
In the case of `CC(C)[N+]1(C)C2CCC1CC(OC(=O)C(CO)c1ccccc1)C2` (stereo not given), the Potency result in test [1], in test [2], in test [4] and in test [6] was “inactive” throughout.
For `OC1CCC(Nc2ncc3nc(Nc4c(F)cc(F)cc4F)n([C@H]4CCOC4)c3n2)CC1` (stereo not given in full), the Potency in test [5] was 20.2 µM (active). In addition, the Potency result in test [2], in test [4] and in test [6] was “inactive” throughout.
Regarding `C=C[C@H]1CN2CC[C@H]1C[C@@H]2C(O)c1ccnc2ccc(OC)cc12` (stereo not given in full), the Potency result in test [5], in test [2], in test [3], in test [4] and in test [6] was “inactive” in each case.
As for `O=[N+]([O-])c1cn2c(n1)OCC(OCc1ccc(OC(F)(F)F)cc1)C2` (stereo not given), the Potency entry in test [2], in test [4] and in test [6] was “inactive” in each case.
As to `CC(C)(C)CCN1C[C@@H]2C(CNC(=O)c3cc(Cl)cc(Cl)c3)[C@@H]2C1` (stereo not given in full), the Potency result in test [5], in test [2], in test [3], in test [4] and in test [6] was “inactive” throughout.
With `CCC(C)/C=C(C)/C=C/c1cc2c(cn1)C(=O)C(C)(OC(C)=O)C(O)=C2Cl` (stereo not given), the Potency entry in test [1] and in test [4] was “inactive” in each case. The Potency in test [3] is 0.736 µM (active).
Take `NC(=O)C(CCC(F)(F)F)N(Cc1ccc(-c2ncon2)cc1F)S(=O)(=O)c1ccc(Cl)cc1` (stereo not given): the Potency result in test [5], in test [2], in test [3], in test [4] and in test [6] was “inactive” each time.
